KLF5 inh = suppresses KLF5 promoter-driven expression; DLD-1 KLF5 promoter-luciferase reporter, luminescence; inhibition, % at 5 µM; actives 0.23% (n = 290,000);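 active = inhibition above a per-plate limit of that plate's mean compound inhibition plus 3 SD, cut at about 60% in these data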;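 also: 0% = DMSO wells and 100% = LY294002 at 200 µM; higher means less KLF5 promoter-driven luciferase light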
APP transl inh = APP translation inhibition; SH-SY5Y APP 5'UTR-luciferase reporter, luminescence; inhibition, % at 2 µM; actives 0.82% (n = 190,000);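 active = inhibition above a set limit, derived from the sample mean plus 3 SD, cut at about 45% in these data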
BaF3 parental = parental Ba/F3 viability inhibition as JAK2V617F counter-screen; AID 1486; actives 1.1% (n = 220,000); inhibition, % at 5.6 µM; CellTiter-Glo ATP luminescence;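 active = inhibition above a per-campaign cutoff, the mean inhibition of all tested compounds plus 3 SD, cut at about 27% in these data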;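 also: 0% = DMSO wells and 100% = JAK Inhibitor I control wells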
aSyn 5UTR inh = MLPCN primary screen, SNCA 5' untranslated region | alpha-synuclein 5'UTR reporter, inhibitor activity | inhibition, % (tested at 7.5 µM) | actives 0.82% (n = 300,000); in the data active = inhibition above about 60%;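 also: H4 neuroglioblastoma cells stably carrying SNCA 5'UTR luciferase fusion; 0% = DMSO wells and 100% = positive control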
IEC-6 cytotox = counter-screen for KLF5 inhibitors: cytotoxicity in IEC-6 cells. IEC-6 cytotoxicity, luminescence viability. inhibition, % at 5 µM. actives 0.78% (n = 290,000). AID 1825;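 also: 0% = plate median of test compound wells and 100% = cytotoxic reference compound wells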
Ba/F3 V617F tox = lowers viability of Ba/F3 cells expressing EpoR and JAK2V617F. ATP luminescence. inhibition, % at 5.6 µM. actives 1.1% (n = 220,000). AID 1446;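 active = inhibition above the campaign mean plus 3 SD over all tested compounds, cut at about 24% in these data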;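 also: cytokine-independent growth of Ba/F3 cells driven by EpoR plus mutant JAK2; 0% = DMSO-treated cells and 100% = JAK inhibitor I control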
IEC-6 tox confirm = confirmation of cytotoxic compounds in rat IEC-6 intestinal epithelial cells. shares compounds with IEC-6 cytotox. IEC-6 rat intestinal epithelial viability, luminescence. inhibition, % at 5 µM. actives 63% (n = 1,900). AID 1907;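 also: 0% = vehicle and 100% = reference cytotoxic drug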
* marks the source's active call; other numbers are inactive results; · = not tested or not shown. Most compounds without a hit are left out; they make up all but 2.2% or so of the library. Rule as the data show it, unless noted: active = inhibition above about 22%; inactive = the rest.

SMILES | KLF5 inh | APP transl inh | BaF3 parental | aSyn 5UTR inh | IEC-6 cytotox | Ba/F3 V617F tox | IEC-6 tox confirm
Cc1ccc(C(=O)Nc2ccccc2SCC2CSc3nc4ccccc4c(=O)n32)cc1 (configuration not stated) | 40.5 | 3.0 | 5.5 | 7.2 | 69.9* | 4.4 | 44.7*
O=C(NCc1cccnc1)c1ccc(NC(=O)c2cccc([N+](=O)[O-])c2)cc1 | -11.3 | 9.7 | 0.1 | 4.1 | 75.3* | 20.6 | 8.1
O=C(Cn1ncc(Cl)c(Cl)c1=O)N1CCc2ccccc21 | 4.3 | 94.8* | -7.2 | 134.7* | 40.7* | 5.9 | 20.9
Cn1c(=O)oc2cc(S(=O)(=O)Nc3ccc(Cl)cc3F)ccc21 | -8.9 | 12.9 | 3.1 | 6.4 | 1.8 | -3.3 | ·
COC(=O)c1sc(NC(=O)Cc2cccs2)nc1C | -54.4 | -22.7 | 4.6 | -69.1 | 1.9 | 1.2 | ·
CCOc1cc(CNCCc2ccc(S(N)(=O)=O)cc2)ccc1OCc1ccc(Cl)cc1 | 25.3 | 17.8 | 18.5 | 97.5* | 24.2* | 14.1 | 11.8
CCOC(=O)Nc1ccc2nc(Sc3ccc(Cl)cc3)sc2c1 | 15.3 | · | 24.7 | -40.8 | 38.0* | 21.4 | 23.6*
Oc1ccc(Br)cc1CNc1cccc2cccnc12 | 4.8 | · | · | 11.8 | 44.5* | · | -0.1
N#Cc1cnn(Cc2ccccc2)c1N | 28.5 | 11.6 | 1.2 | 8.1 | -1.2 | -4.1 | ·
COCC(=O)N(Cc1ccc(OC)cc1)Cc1nc2ccccc2c(=O)[nH]1 | -19.4 | -7.9 | 1.7 | 4.5 | 0.0 | -1.1 | ·
COc1ccccc1C1CC(=O)Nc2cc(C)c(C)cc21 (configuration not stated) | -11.2 | · | · | 62.8* | 36.3* | · | 5.9
COc1ccc(N(CC(=O)Nc2cc(Cl)ccc2C)S(=O)(=O)c2c(C)n[nH]c2C)cc1 | 22.1 | · | · | 9.8 | 37.8* | · | 12.2
CCOc1ccccc1C1CC(=O)Nc2cc(C)c(C)cc21 (configuration not stated) | 10.9 | · | · | 33.7 | 41.8* | · | 26.2*
CCCCn1c(N)c(N(CC(C)C)C(=O)c2cc(C)nc3ccccc23)c(=O)[nH]c1=O | · | · | · | 6.1 | · | · | ·
C/C(=N/NC(=O)CN(c1ccccc1)S(=O)(=O)c1ccccc1)c1ccccc1O | 22.2 | · | · | -7.3 | 45.6* | · | 38.0*
O=[N+]([O-])c1ccc(N/N=C/c2cccnc2)cc1 | -55.8 | · | · | -13.8 | 24.2* | · | 5.0
Cc1oc2c(O)c(O)ccc2c(=O)c1-c1ccccc1 | · | · | · | -57.3 | · | · | ·
Cc1cnc(NC(=O)CCCc2nc3ccccc3s2)s1 | -3.6 | 9.1 | 6.0 | 29.9 | -1.3 | 1.4 | ·
Cc1ccc(C#N)c(SCc2cc3c(cc2Cl)OCO3)n1 | -2.3 | -19.0 | -3.3 | -9.1 | -2.2 | -3.2 | ·
COc1cc2[nH]c(=S)nc(NCc3cccc(Cl)c3)c2cc1OC | -8.5 | · | · | -18.0 | 26.9* | · | 7.8
COc1cc(-c2noc(C)c2/C=C/c2ccc(C(=O)O)cc2)cc(OC)c1OC | -5.4 | · | · | 7.2 | -5.0 | · | ·
O=C(CSc1nc2ccccc2n1-c1ccccc1)Nc1ncc(Cl)cc1Cl | 27.0 | 2.9 | 1.4 | 52.4 | 64.4* | 2.0 | 38.6*
NC(=S)NNc1c(F)c(F)c(F)c(F)c1F | 23.1 | 17.8 | 35.0* | 19.9 | 49.0* | 30.0* | -9.2
C=CCOc1ccc(C(=O)Nc2ccccc2C(=O)NCc2cccnc2)cc1 | 47.2 | · | · | -51.8 | 39.3* | · | 25.7*
O=C(N/N=C/c1ccc(O)cc1)c1[nH]c2ccc(Br)cc2c1-c1ccccc1 | 56.3 | 94.3* | 71.0* | 7.6 | 82.9* | 75.3* | 65.4*
SMILES | KLF5 inh | APP transl inh | BaF3 parental | aSyn 5UTR inh | IEC-6 cytotox | Ba/F3 V617F tox | IEC-6 tox confirm
CCOC(=O)NCc1cc(-c2nn(C)c(=O)c3ccccc23)ccc1C | -38.5 | -17.0 | 2.7 | 0.0 | 0.1 | -2.0 | ·
CCC1=C/C(=C/c2sc3ccccc3[n+]2CC)CC(C)(C)C1 | -0.8 | -16.9 | 15.5 | -41.9 | -8.2 | 1.7 | ·
CC(On1nnc2ccc(S(=O)(=O)N3CCOCC3)cc21)C(=O)Nc1ccccc1F (configuration not stated) | · | · | · | 1.9 | · | · | ·
NNC(=O)/C(=C\c1ccco1)NC(=O)c1ccco1 | 15.9 | · | · | -11.2 | 70.2* | · | 6.8
Cc1ccc2nc(N/C(=N/S(=O)(=O)c3ccc(F)cc3F)c3ccccc3)sc2c1 | -58.2 | -66.2 | 6.6 | -107.9 | 22.5* | 1.9 | 6.2
COc1ccc(CCn2c(N3CCN(C)CC3)nc3c2c(=O)[nH]c(=O)n3C)cc1 | -36.6 | 3.4 | 5.2 | -3.9 | 3.4 | -0.6 | ·
C1=C(CCNc2ncnc3c2[nH]c2ccccc23)CCCC1 | -34.6 | -24.6 | 62.7* | · | 39.3* | 72.8* | 24.0*
CCOC(=O)c1[nH]c(C)c(/C(O)=C2\C(=O)C(=O)N(CCCN3CCOCC3)C2c2cccs2)c1C (configuration not stated) | 32.9 | · | 71.8* | -34.3 | 58.7* | 69.7* | 10.0
CCOc1ccccc1C1CC(=O)Nc2cc3c(cc21)OCCO3 (configuration not stated) | 60.5 | 13.7 | 78.2* | 91.9* | 66.5* | 80.2* | 53.8*
CCOC(=O)c1[nH]c(C)c(C(=O)OCc2ccccc2F)c1C | 36.3 | · | · | -8.5 | 51.0* | · | 37.9*
Cc1ccc(-c2nnn3c2nc(NCCc2ccc(S(N)(=O)=O)cc2)c2ccccc23)cc1 | 8.2 | 3.8 | 6.8 | -18.6 | 54.7* | 3.0 | 4.3
COc1cc(C=O)ccc1OS(=O)(=O)c1ccc(NC(C)=O)cc1 | -20.0 | 5.6 | 6.0 | -18.6 | 0.5 | -0.4 | ·
Cn1c(=O)c2c(nc(NCC3CCCC(CN)C3)n2Cc2ccc(Cl)cc2Cl)n(C)c1=O (configuration not stated) | -40.0 | · | · | -83.7 | 59.8* | · | 38.8*
O=C(CC(Nc1cccc(Cl)c1Cl)C(=O)OCC(=O)c1cccs1)c1ccccc1 (configuration not stated) | 5.5 | -14.8 | 7.1 | -27.6 | 6.2 | 0.3 | ·
Cc1sc2ncnc(N/N=C/c3cccc(O)c3)c2c1C | -4.0 | -38.9 | 0.5 | -74.8 | 5.1 | 1.9 | ·
COc1ccc([N+](=O)[O-])cc1Nc1c2ccccc2nc2ccccc12 | 66.4* | · | · | 76.5* | 79.0* | · | 71.7*
COc1ccc(-n2c(N)c(C(=O)Nc3c(C)n(C)n(-c4ccccc4)c3=O)c3nc4ccccc4nc32)cc1 | -3.2 | · | 3.9 | 18.9 | -6.4 | -3.6 | ·
CCSc1nnc([C@H](Cc2ccccc2)NC(=O)OC(C)(C)C)o1 | -2.0 | 14.1 | 6.1 | -7.8 | -3.1 | 0.5 | ·
Cc1cccc(N2CCN(C(c3ccccc3)c3nnnn3C(C)(C)C)CC2)c1C (configuration not stated) | -27.7 | 6.9 | 1.1 | -2.4 | -1.1 | -1.6 | ·
COC(=O)c1ccc(Nc2cc(C)nc3ccccc23)cc1 | 18.7 | · | 0.2 | 64.7* | 23.4* | 5.8 | 27.1*
Cc1ccc(Nc2nc(N/N=C\c3ccc4c(c3)OCO4)nc(N3CCOCC3)n2)cc1 | -49.1 | 16.4 | 15.2 | -30.2 | 49.4* | 2.5 | 67.1*
Cc1cc(C(=O)NNc2ccc(Cl)cc2)no1 | 25.5 | · | 1.0 | -15.6 | 45.4* | -3.5 | -4.2
Cc1ccc2c(CC(=O)NC3CCS(=O)(=O)C3)coc2c1C (configuration not stated) | -40.9 | · | · | 18.6 | -3.6 | · | ·
COC(=O)CCn1nnc(-c2cccs2)n1 | -2.4 | -0.1 | 1.3 | 10.0 | -8.1 | -3.0 | ·
